The values that follow come from ChEMBL document CHEMBL1201862, “PubChem BioAssay data set” (2004).

Entries with a potency or affinity are not part of this list. Only a part of the results of these assays is listed, not drawn at random.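 Following 48 hours of exposure in 96-well plates, responses at five concentrations were used to interpolate endpoints linearly. Abbreviation: GI50, concentration required for 50% inhibition of growth.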

The subject of the experiment is KM-20L2. As to the kind of experiment: NCI tumour cell line growth inhibition, 48 h.

For CADMIUM DICHLORIDE, CHEMBL1458880, the GI50 was determined as 100 µM.
